# Source: PubChem BioAssay AID1347420 (Sanford-Burnham Center for Chemical Genomics, 2020)
# Values joined by “and” are separate entries in the source; they are usually repeats but may differ in a detail not shown here. Equal values may be shown once. About 980 (75%) of roughly 1,300 compounds were called active. Inconclusive results (about 4%) are left out. Some of the results follow. Values without a mark were called inactive.
# Molecular target: Sulfhydryl oxidase 1 (Homo sapiens) (UniProt O00391)
# Sequence (O00391 whole entry, looked up): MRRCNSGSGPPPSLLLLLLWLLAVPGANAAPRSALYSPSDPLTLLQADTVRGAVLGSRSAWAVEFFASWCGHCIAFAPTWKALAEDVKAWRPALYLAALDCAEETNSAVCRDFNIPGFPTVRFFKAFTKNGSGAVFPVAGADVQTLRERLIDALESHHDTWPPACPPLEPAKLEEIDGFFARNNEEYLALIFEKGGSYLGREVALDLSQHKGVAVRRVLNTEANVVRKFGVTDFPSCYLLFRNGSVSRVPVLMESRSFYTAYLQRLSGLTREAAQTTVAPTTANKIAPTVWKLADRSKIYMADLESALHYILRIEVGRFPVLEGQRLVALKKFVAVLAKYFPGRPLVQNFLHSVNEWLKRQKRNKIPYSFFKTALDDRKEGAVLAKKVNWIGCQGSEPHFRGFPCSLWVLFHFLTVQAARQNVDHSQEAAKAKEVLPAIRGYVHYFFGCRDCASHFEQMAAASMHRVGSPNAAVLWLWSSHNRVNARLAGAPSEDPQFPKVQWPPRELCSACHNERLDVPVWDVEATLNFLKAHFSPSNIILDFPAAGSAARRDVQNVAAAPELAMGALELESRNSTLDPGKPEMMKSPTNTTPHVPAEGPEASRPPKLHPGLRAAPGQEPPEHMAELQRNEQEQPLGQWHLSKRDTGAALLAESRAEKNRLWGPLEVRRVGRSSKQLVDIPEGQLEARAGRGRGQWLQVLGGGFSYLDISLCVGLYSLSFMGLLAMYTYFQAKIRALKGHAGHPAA
# Assay: QSOX1 enzyme inhibitors, primary screen, biochemical, HyperBlu H2O2 luminescence, HTS (AID 1347420); note: values above 100% were filed as inconclusive
# Settings: recombinant QSOX1, HyperBlu H2O2 luminescence, at 12.5 µM, stronger effect = higher value; active = any value above zero unless noted
row,SMILES,inhibition
1,CS(=N)(=O)CC[C@H](N)C(=O)O (stereo partly drawn),-10.8%
2,CN1C[C@H](CNC(=O)OCc2ccccc2)C[C@@H]2c3cccc4c3c(cn4C)C[C@H]21,6.1% [setting not given] (active)
3,O=S1(=O)N(CCN2CC=C(c3c[nH]c4cc(F)ccc34)CC2)c2cccc3c2N1CCC3,25.1% (active)
4,CC(C)(O)[C@@H]1[C@H]2OC(=O)[C@@H]1[C@]1(O)C[C@H]3O[C@]34C(=O)O[C@H]2[C@]14C (tested in a mixture with another compound),14.8% (active)
5,C=CCN1CC[C@]23c4c5ccc(O)c4O[C@@H]2/C(=N/N=C2\CC[C@@]4(O)C6Cc7ccc(O)c8c7[C@@]4(CCN6CC=C)[C@@H]2O8)CC[C@@]3(O)C1C5,29.2% (active)
6,CCCN(CCC)CCc1ccc(O)c(O)c1,56.8% (active)
7,CC[C@@H](CO)NC(=O)[C@@H]1C=C2c3cccc4c3c(cn4C)C[C@H]2N(C)C1,9.7% [setting not given] (active)
8,Cc1cc([C@@H]2CCCN2C)on1,9.3% (active)
9,NN=C(N)N,17.9% (active) and 6.7% (active)
10,O=C(O)c1cc[c]([Hg][Cl])cc1,1% (active)
11,CN[C@@H]1C[C@@H](c2ccc(Cl)c(Cl)c2)c2ccccc21,3.8% (active)
12,COc1cc(C(O)CN)ccc1O (stereo not drawn),20.7% (active)
13,CCCN(CCC)C1CCc2cccc(O)c2C1 (stereo not drawn),5.5% (active)
14,Oc1ccc2c3c1O[C@H]1c4[nH]c5ccccc5c4C[C@@]4(O)C(C2)N(CC2CC2)CCC314 (stereo partly drawn),63.8% [setting not given] (active)
15,NCC(O)c1ccc(O)cc1 (stereo not drawn),20.3% [setting not given] (active)
16,C[C@H]1C2Cc3ccc(O)cc3C1(C)CCN2CC1CC1 (stereo partly drawn),26.8% [setting not given] (active)
17,CCS(=O)(=O)Nc1cccc(C(=C2CCCCC2)c2cnc[nH]2)c1,14.3% (active)
18,Clc1cc(I)cc(Cl)c1NC1=NCCN1,3.8% (active)
19,CC(C)N(CCC(C(N)=O)(c1ccccc1)c1ccccn1)C(C)C (stereo not drawn),39.4% [setting not given] (active)
20,CC12NC(Cc3ccccc31)c1ccccc12 (stereo not drawn),3.8% [setting not given] (active)
21,NCC(CP(=O)(O)O)c1ccc(Cl)cc1 (stereo not drawn),-10.6%
22,CCCN1CCC[C@@H](c2cccc(O)c2)C1,25.8% (active)
23,CN(C(=O)Cc1ccc(Cl)c(Cl)c1)C(CN1CCCC1)c1cccc(OCC(=O)O)c1 (stereo not drawn),-2.6%

row,SMILES,inhibition
1,NC(Cc1ccc(N(CCCl)CCCl)cc1)C(=O)O (stereo not drawn),85.8% (active)
2,C[C@H](Cc1ccc2c(c1)OC(C(=O)O)(C(=O)O)O2)NC[C@H](O)c1cccc(Cl)c1,13.4% (active)
3,Cc1[nH]c2ccc(O)cc2c1CCN,79.3% [setting not given] (active)
4,NCCCP(=O)(O)O,-9.2%
5,COc1ccc2c(c1O)-c1cccc3c1[C@@H](C2)N(C)CC3,39% (active)
6,Cc1ccc(S(=O)(=O)N[C@@H](CCCCN)C(=O)CCl)cc1,11.5% (active)
7,O=C1/C(=C/c2ccccc2)C[C@@]2(O)[C@H]3Cc4ccc(O)c5c4[C@@]2(CCN3CC2CC2)[C@H]1O5,32.8% [setting not given] (active)
8,S=C(NC1CCCCC1)N1CCC(c2cnc[nH]2)CC1,4.8% (active)
9,c1ccc2sc(C3(N4CCCCC4)CCCCC3)cc2c1,-3%
10,COc1ccc(C(CN(C)C)C2(O)CCCCC2)cc1 (stereo not drawn),7.4% (active)
11,NNC(=O)c1ccc(O)cc1,3.3% (active)
12,CN1CC[C@@]2(C)c3cc(OC(=O)Nc4ccccc4)ccc3N(C)[C@@H]12,41.8% (active)
13,C=C(C)[C@H]1Cc2c(ccc3c2O[C@@H]2COc4cc(OC)c(OC)cc4[C@@H]2C3=O)O1,-11.7% [setting not given]
14,CCNC(=O)[C@H]1O[C@@H](n2cnc3c(N)ncnc32)C(O)[C@H]1O (stereo partly drawn),1.2% (active)
15,NCCc1ccc(S(=O)(=O)F)cc1,22.8% (active)
16,COc1ccc(C(=O)N2CCCC2=O)cc1,20.3% [setting not given] (active)
17,C[C@@H](N)Cc1cnc[nH]1,21.1% (active)
18,CNCCc1c[nH]c2ccc(O)cc12,55.9% [setting not given] (active)
19,CNCCc1ccc(O)c(O)c1,50.2% (active)
20,CCC1(C2=NCCN2)Cc2ccccc2O1 (stereo not drawn),0.3% (active)
21,c1ccc(CCCN2CCN(CCOC(c3ccccc3)c3ccccc3)CC2)cc1,-3%
22,C#CCN[C@H](C)Cc1ccccc1,8.8% [setting not given] (active)
23,Cc1o[nH]c(=O)c1CC(N)C(=O)O (stereo not drawn),11.9% (active)

row,SMILES,inhibition
1,C/C(O)=C(\C#N)C(=O)Nc1cc(Br)ccc1Br,-6.8%
2,NC(=O)CI,-4.6%
3,N[C@@H](CCl)C(=O)O,8.8% (active)
4,C[C@H](N)Cc1cccc(C(F)(F)F)c1,4.9% [setting not given] (active)
5,C/C=C(/C)C(=O)O[C@H]1C(C)=C2[C@H]([C@@H]1OC(=O)CCCCCCC)[C@@](C)(OC(C)=O)C[C@H](OC(=O)CCC)[C@@]1(O)[C@H]2OC(=O)[C@@]1(C)O,-2.4%
6,COC[C@H]1OC(=O)c2coc3c2[C@@]1(C)C1=C(C3=O)C2CCC(=O)[C@@]2(C)C[C@H]1OC(C)=O (stereo partly drawn),49.7% (active)
7,C[Se]C[C@H](N)C(=O)O,-0.1%
8,NC(CP(=O)(O)O)C(=O)O (stereo not drawn),2.2% (active)
9,NC(N)=NOCCC(N)C(=O)O (stereo not drawn),8.2% (active)
10,CNCC(O)c1ccc(O)cc1 (stereo not drawn),11.4% [setting not given] (active)
11,CC(C)[C@H]1CN[C@H](C(=O)O)[C@H]1CC(=O)O,23.9% (active)
12,NCCc1c[nH]c2ccccc12,1.9% [setting not given] (active)
13,COc1cc(CC(C)N)c(OC)cc1I (stereo not drawn),7.8% [setting not given] (active)
14,CC(=O)NCCc1c[nH]c2ccccc12,35.3% [setting not given] (active)
15,Cc1ncc(CNC(=O)N(CCCl)N=O)c(N)n1,13.2% (active)
16,CCCN1CCC[C@H](c2cccc(O)c2)C1,10.7% (active)
17,Cc1sc2ccccc2c1CC1=NCCN1,9.6% (active)
18,CCCN(CCC)C1CCc2ccc(O)cc2C1 (stereo not drawn),28.1% (active)
19,CC(=O)OCC1=C(C(=O)O)N2C(=O)[C@@H](NC(=O)CCC[C@@H](N)C(=O)O)[C@H]2SC1,-10.7%
20,CC(Cc1ccc(OCC(=O)O)cc1)NCC(O)c1cccc(Cl)c1 (stereo not drawn),10.8% (active)
21,NC(=O)c1ccc(OCC(O)CN2CC=C(c3ccc(F)cc3)CC2)cc1 (stereo not drawn),-3.1%
22,O=C(CCCN1CCC2(CC1)C(=O)NCN2c1ccccc1)c1ccc(F)cc1,7.6% [setting not given] (active)
